Screening results (PubChem BioAssay)
KLF5 inh: kruppel-like factor 5 inhibition | AID 1700 | actives 0.23% (n = 290,000) | inhibition, % at 5 µM | DLD-1 KLF5 promoter-luciferase reporter, luminescence;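 active = inhibition above a per-plate limit of that plate's mean compound inhibition plus 3 SD, cut at about 60% in these data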;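 also: 0% = DMSO wells and 100% = LY294002 at 200 µM; higher means less KLF5 promoter-driven luciferase light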
IEC-6 tox-1: counter-screen for KLF5 inhibitors: cytotoxicity in IEC-6 cells; inhibition, % at 5 µM; IEC-6 cytotoxicity, luminescence viability; actives 0.78% (n = 290,000);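 also: 0% = plate median of test compound wells and 100% = cytotoxic reference compound wells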
APP 5UTR inh: APP translation inhibition; SH-SY5Y APP 5'UTR-luciferase reporter, luminescence; inhibition, % at 2 µM; actives 0.82% (n = 190,000); AID 1285;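 active = inhibition above a set limit, derived from the sample mean plus 3 SD, cut at about 45% in these data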
BaF3 tox: counter-screen for JAK2V617F inhibitors: parental Ba/F3 viability inhibitors. CellTiter-Glo ATP luminescence. inhibition, % at 5.6 µM. actives 1.1% (n = 220,000). AID 1486;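 active = inhibition above a per-campaign cutoff, the mean inhibition of all tested compounds plus 3 SD, cut at about 27% in these data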;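 also: 0% = DMSO wells and 100% = JAK Inhibitor I control wells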
Ba/F3 V617F tox: lowers viability of Ba/F3 cells expressing EpoR and JAK2V617F. ATP luminescence. inhibition, % at 5.6 µM. actives 1.1% (n = 220,000). AID 1446;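 active = inhibition above the campaign mean plus 3 SD over all tested compounds, cut at about 24% in these data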;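 also: cytokine-independent growth of Ba/F3 cells driven by EpoR plus mutant JAK2; 0% = DMSO-treated cells and 100% = JAK inhibitor I control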
KLF5 confirm: confirmation of KLF5 inhibitors | shares compounds with KLF5 inh | DLD-1 KLF5 promoter firefly luciferase reporter, luminescence | inhibition, % at 4 µM | actives 79% (n = 610);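 active = inhibition above a set limit taken from the earlier primary screen, cut at about 63% in these data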;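 also: 0% = DMSO wells and 100% = LY294002 at 200 µM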
IEC-6 tox-2: rat IEC-6 cytotoxicity, KLF5 inhibitor counter-screen; actives 56% (n = 610); inhibition, % at 4 µM; shares compounds with KLF5 inh; AID 1905; IEC-6 rat intestinal cells, viability luminescence; in the data active = inhibition above about 23%;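 also: cells exposed to compounds for 48 hours before viability read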
IEC-6 cytotox cf: IEC-6 cytotoxicity, confirmation assay | inhibition, % at 5 µM | actives 63% (n = 1,900) | shares compounds with IEC-6 tox-1 | IEC-6 rat intestinal epithelial viability, luminescence;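 also: 0% = vehicle and 100% = reference cytotoxic drug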
Numbers without * were called inactive; nt = no result given. A selection: hits, their analogues and other compounds. The true share with any hit is near 1.9%. Rule as the data show it, unless noted: active = inhibition above about 22%; inactive = the rest.

SMILES	KLF5 inh	IEC-6 tox-1	APP 5UTR inh	BaF3 tox	Ba/F3 V617F tox	KLF5 confirm	IEC-6 tox-2	IEC-6 cytotox cf
O=C(NCC1COCCO1)c1ccc2nc(Cc3cccc(Cl)c3)oc2c1 (stereo not given)	-18	2	nt	nt	nt	nt	nt	nt
CCCOc1ccccc1C1CC(=O)Nc2cc3c(cc21)OCCO3 (stereo not given)	66*	81*	94*	77*	77*	83*	64*	nt
Cc1cccc(CSc2cccc3cccnc23)c1	-48	32*	35	-2	6	nt	nt	37*
Oc1[nH]c2ccccc2c1N=NC(=S)N1CCOCC1	68*	48*	nt	59*	54*	89*	48*	nt
CC1=CC(C)C(C(=O)O)C(C(=O)O)C1 (stereo not given)	4	-1	18	1	-3	nt	nt	nt
CCOc1ccccc1NS(=O)(=O)c1ccc(-c2cnc(C3CC3)o2)cc1	78*	90*	nt	nt	nt	83*	64*	59*
COc1cc(-c2noc(C)c2/C=C/c2cccc([N+](=O)[O-])c2)cc(OC)c1OC	64*	79*	nt	nt	nt	79*	54*	54*
Cc1ccc(N(CC(=O)Nc2ccc(Br)c(C)c2)S(=O)(=O)c2c(C)[nH]c(=O)[nH]c2=O)cc1	-24	-6	nt	nt	nt	nt	nt	nt
NC(=O)N=Nc1c2[nH]c3ccccc3nc-2c2ccccc12	8	26*	nt	7	6	nt	nt	7
COc1cccc(/C=N/Nc2ccnc(=O)[nH]2)c1O	81*	97*	nt	nt	nt	11	8	24*
NNC(=O)c1[nH]c2ccccc2c1-c1ccccc1	82*	95*	nt	nt	nt	0	1	11
CC(=O)NC(c1ccc(C(C)C)cc1)c1ccc2cccnc2c1O (stereo not given)	81*	70*	nt	nt	nt	82*	83*	83*
CCOc1ncccc1C(=O)N1CCN(c2cc(Cl)ccc2C)CC1	68*	82*	91*	68*	65*	78*	64*	61*
COc1ccccc1-c1cc(C(=O)Nc2cccnc2)no1	38	58*	96*	57*	75*	nt	nt	39*
COc1ccc(N2CCN(C(CNC(=O)CC(C)(C)C)c3ccc4c(c3)OCO4)CC2)cc1 (stereo not given)	5	-4	nt	nt	nt	nt	nt	nt
Cc1ccc(C)c(N(CC(=O)NC2CCCC2)S(=O)(=O)c2ccccc2)c1	1	-8	nt	nt	nt	nt	nt	nt
CN(C)CCCN(Cc1ccccc1)C(=S)Nc1cccc(C(F)(F)F)c1	-5	2	-13	10	-1	nt	nt	nt
O=C(O)C1OC(Oc2cc3oc(-c4ccccc4)cc(=O)c3c(O)c2O)C(O)C(O)C1O (stereo not given)	-39	-21	6	3	-4	nt	nt	nt
CNCCCCOc1ccc(C(C)(C)C)cc1Cl	-22	6	-23	4	3	nt	nt	nt
O=C(N/N=C/c1cccnc1)c1ccc([N+](=O)[O-])cc1	-13	2	4	1	-3	nt	nt	nt
CC(C)(C)C(=O)Nc1cc(NC(=O)C(C)(C)C)cc(C(=O)NNC(=O)c2ccncc2)c1	-31	-2	nt	nt	nt	nt	nt	nt
COC(=O)c1cccc(NC(=O)CSc2nnc(C3CC3)n2C)c1	-16	-1	nt	nt	nt	nt	nt	nt
C=C1C(=O)[C@@]23[C@H](O)C[C@@H]4C(C)(C)CC[C@H](O)[C@@]4(C)[C@@H]2CC[C@@H]1[C@H]3O	12	65*	84*	92*	98*	nt	nt	44*
CCCCCCN1CC(O)=C(c2ccccc2)C1=N	-39	-4	1	7	-4	nt	nt	nt
C/C(=N\NC(=O)c1c(Cl)c(C)nn1C)c1ccc(NC(=O)C2CCC2)cc1	65*	73*	nt	nt	nt	83*	60*	52*
Cc1ccc(S(=O)(=O)Cc2ccc(C(=O)N3CCN(c4cccc(C)c4C)CC3)o2)cc1	64*	77*	nt	nt	nt	68*	57*	56*
CC(=O)NC(c1cccc([N+](=O)[O-])c1)c1ccc2cccnc2c1O (stereo not given)	62*	94*	nt	nt	nt	96*	80*	77*
